Binding signal data for one sequence are collected here from article PMC7862700, “An all-to-all approach to the identification of sequence-specific readers for epigenetic DNA modifications on cytosine”.

What all share (assay): DAPPL (digital affinity profiling via proximity ligation, sequencing); 10 mM Tris-HCl pH 7.5, 50 mM NaCl, 1 mM DTT, 4% glycerol, room temperature, 30 min; GST-TFs on glutathione beads, 16-mer random dsDNA library, 0.1% formaldehyde crosslink after washing; high values mean tight binding
Common to all, as to details: protein: recombinant; tags: N-terminal GST; dsDNA, one strand shown

For one test, the target named is T1, ELK1 (Homo sapiens, UniProt P19419 1-428).
T1 sequence: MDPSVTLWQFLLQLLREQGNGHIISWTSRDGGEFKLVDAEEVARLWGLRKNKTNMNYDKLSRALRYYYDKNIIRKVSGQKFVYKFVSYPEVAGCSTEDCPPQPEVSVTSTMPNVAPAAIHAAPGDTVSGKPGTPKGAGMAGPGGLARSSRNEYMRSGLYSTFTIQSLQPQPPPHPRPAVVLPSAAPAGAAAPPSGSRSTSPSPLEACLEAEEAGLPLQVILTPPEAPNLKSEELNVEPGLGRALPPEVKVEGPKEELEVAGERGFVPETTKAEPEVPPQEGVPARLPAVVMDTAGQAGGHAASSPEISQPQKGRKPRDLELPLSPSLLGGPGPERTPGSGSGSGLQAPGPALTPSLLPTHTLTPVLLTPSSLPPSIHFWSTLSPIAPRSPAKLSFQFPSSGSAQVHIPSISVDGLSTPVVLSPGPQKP
Put shortly: (§1)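 Beads coated with glutathione captured GST-fused human transcription factors that had been expressed in yeast, and the factors were then given DNA barcodes and pooled with a tag-only sample. The pools were incubated with 200 nmole of a random double-stranded 16-mer DNA library in Tris/NaCl/DTT/glycerol buffer for 30 min at room temperature, washed, crosslinked with 0.1% formaldehyde and proximity-ligated with BsaI/T4 ligase at 37 °C for 1 h. PCR amplification and Illumina NextSeq500 sequencing came last. Binding signal is each hexamer's read frequency for a factor divided by its frequency for the tag-only sample.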

Another test has as its target T2, GABPA (Homo sapiens, UniProt Q06546 1-454).
T2 sequence: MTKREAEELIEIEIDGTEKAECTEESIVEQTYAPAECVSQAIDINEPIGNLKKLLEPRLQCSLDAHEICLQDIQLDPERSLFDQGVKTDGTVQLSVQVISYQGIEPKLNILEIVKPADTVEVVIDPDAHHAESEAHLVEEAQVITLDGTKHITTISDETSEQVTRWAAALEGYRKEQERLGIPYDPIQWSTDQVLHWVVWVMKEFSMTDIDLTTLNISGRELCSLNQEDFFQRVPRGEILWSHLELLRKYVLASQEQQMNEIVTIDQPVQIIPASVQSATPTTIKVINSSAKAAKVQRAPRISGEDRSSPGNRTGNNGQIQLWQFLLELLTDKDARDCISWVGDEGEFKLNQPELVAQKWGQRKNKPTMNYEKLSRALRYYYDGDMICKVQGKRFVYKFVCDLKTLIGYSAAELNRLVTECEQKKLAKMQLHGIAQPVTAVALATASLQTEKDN
A digest of the protocol: as §1

Another test has as its target ELF1 (Homo sapiens, UniProt P32519 1-619). A digest of the protocol:
as §1

The target in a further test is T3, EHF (Homo sapiens, UniProt Q9NZC4 1-300).
T3 sequence: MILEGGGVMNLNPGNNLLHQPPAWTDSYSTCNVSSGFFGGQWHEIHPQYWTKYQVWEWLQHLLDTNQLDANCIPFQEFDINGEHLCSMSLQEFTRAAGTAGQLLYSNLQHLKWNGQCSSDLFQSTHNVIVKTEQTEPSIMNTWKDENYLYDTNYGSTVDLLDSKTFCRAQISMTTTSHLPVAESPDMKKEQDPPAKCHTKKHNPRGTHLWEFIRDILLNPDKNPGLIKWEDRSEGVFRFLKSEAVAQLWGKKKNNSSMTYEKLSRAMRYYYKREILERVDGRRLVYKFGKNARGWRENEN
Put shortly: as §1

For the next test, the target named is T4, SPIC (Homo sapiens, UniProt Q8N5J4 1-248).
T4 sequence: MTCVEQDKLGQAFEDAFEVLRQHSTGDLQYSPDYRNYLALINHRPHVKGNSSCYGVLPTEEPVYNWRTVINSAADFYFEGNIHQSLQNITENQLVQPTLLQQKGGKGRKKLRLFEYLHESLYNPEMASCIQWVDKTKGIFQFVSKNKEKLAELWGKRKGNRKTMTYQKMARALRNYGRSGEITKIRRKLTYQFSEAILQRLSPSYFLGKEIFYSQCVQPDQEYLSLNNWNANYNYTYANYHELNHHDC
A digest of the protocol:
as §1

The target of the next test is ELF4 (Homo sapiens, UniProt Q99607 1-663). A digest of the protocol: as §1
ELF4, sequence (Q99607 whole entry): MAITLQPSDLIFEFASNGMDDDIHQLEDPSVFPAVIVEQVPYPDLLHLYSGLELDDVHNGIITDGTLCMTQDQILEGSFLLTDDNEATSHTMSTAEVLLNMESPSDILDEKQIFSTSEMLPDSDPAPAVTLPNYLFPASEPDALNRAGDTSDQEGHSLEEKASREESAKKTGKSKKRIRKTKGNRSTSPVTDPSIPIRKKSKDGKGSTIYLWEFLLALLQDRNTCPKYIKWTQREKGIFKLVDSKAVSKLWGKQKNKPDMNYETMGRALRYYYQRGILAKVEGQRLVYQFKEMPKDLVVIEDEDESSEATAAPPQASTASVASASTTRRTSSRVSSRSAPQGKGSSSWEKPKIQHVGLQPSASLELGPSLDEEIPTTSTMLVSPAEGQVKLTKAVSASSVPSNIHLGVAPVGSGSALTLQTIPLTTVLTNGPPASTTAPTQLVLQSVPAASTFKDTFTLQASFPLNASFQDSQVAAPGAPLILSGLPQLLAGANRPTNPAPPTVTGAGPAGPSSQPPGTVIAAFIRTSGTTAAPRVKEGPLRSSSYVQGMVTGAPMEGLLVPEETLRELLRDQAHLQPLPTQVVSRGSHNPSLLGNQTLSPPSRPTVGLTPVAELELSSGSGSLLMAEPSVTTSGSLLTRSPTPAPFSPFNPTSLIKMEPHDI
The next test addresses T5, ELK4 (Homo sapiens, UniProt P28324-2 1-405).
T5 sequence: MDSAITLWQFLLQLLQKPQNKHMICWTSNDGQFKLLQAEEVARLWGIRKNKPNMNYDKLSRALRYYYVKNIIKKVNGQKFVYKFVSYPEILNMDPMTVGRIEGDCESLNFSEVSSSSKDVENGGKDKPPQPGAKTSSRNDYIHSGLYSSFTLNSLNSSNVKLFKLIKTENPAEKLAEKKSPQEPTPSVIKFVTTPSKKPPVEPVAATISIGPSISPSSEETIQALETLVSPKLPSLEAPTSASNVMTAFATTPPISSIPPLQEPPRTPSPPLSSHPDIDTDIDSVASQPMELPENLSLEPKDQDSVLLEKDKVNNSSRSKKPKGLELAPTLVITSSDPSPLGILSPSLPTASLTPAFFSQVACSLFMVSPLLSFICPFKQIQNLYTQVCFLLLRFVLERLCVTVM
A digest of the protocol: as §1

In the next test the target is T6, ELF3 (Homo sapiens, UniProt P78545 1-371).
T6 sequence: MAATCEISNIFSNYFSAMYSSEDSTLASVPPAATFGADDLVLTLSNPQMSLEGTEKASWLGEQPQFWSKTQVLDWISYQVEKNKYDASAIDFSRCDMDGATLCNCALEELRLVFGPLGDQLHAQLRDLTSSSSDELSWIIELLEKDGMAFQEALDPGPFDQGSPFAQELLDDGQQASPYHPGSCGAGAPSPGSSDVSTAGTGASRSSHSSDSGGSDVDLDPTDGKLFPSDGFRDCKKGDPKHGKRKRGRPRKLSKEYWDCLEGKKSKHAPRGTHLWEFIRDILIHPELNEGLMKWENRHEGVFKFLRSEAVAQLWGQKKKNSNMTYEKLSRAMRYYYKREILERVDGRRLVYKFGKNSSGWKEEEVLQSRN
A digest of the protocol:
as §1

The next test deals with ETV1 (Homo sapiens, UniProt P50549 1-477). A digest of the protocol:
as §1

Another test has as its target T7, ETS2 (Homo sapiens, UniProt P15036 1-469).
T7 sequence: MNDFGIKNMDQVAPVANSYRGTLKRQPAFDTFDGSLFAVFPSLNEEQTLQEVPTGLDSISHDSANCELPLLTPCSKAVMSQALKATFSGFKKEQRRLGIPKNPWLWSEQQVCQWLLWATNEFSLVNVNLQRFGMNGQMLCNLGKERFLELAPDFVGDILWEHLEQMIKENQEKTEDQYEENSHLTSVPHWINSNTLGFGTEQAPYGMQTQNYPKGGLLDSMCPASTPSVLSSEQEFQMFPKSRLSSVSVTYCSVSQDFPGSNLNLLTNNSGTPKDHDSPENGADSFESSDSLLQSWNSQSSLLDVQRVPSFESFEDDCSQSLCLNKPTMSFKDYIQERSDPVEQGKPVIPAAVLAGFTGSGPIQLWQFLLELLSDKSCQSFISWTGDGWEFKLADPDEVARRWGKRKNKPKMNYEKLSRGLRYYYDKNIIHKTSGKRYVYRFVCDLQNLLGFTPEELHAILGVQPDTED
A digest of the protocol:
as §1

A further test concerns the target T8, ETV7 (Homo sapiens, UniProt Q9Y603 1-341).
T8 sequence: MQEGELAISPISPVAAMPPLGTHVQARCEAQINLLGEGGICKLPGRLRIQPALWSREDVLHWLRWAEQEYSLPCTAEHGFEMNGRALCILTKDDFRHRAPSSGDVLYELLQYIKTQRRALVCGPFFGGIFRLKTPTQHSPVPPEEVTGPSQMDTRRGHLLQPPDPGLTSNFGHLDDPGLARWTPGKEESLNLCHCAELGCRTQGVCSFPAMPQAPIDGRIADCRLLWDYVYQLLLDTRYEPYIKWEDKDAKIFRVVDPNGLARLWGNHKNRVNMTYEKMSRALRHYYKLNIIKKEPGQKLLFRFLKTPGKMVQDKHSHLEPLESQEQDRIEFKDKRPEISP
Put shortly:
as §1

The next test has as its target T9, ETV3 (Homo sapiens, UniProt P41162-2 1-143).
T9 sequence: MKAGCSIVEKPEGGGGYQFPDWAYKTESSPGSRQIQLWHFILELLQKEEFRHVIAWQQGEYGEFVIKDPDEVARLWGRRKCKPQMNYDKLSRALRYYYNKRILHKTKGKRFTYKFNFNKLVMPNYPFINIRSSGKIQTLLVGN
A digest of the protocol: as §1

ELF1, sequence (P32519 whole entry): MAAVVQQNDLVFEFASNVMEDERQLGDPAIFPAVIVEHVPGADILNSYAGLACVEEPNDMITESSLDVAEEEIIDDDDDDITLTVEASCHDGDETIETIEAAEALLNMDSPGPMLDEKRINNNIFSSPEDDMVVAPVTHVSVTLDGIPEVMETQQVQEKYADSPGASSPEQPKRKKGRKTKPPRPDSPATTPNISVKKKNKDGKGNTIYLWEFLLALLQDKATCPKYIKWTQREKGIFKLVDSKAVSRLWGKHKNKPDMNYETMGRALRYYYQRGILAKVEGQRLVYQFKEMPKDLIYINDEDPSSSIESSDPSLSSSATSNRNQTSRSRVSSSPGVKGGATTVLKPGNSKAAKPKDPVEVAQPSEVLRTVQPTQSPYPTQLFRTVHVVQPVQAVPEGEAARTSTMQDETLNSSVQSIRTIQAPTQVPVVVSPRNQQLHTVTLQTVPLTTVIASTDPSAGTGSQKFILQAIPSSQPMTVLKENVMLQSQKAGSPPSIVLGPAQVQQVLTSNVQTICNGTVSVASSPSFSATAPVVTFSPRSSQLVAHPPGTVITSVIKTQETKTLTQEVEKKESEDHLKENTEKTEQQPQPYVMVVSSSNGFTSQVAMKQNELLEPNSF
ETV1, sequence (P50549 whole entry): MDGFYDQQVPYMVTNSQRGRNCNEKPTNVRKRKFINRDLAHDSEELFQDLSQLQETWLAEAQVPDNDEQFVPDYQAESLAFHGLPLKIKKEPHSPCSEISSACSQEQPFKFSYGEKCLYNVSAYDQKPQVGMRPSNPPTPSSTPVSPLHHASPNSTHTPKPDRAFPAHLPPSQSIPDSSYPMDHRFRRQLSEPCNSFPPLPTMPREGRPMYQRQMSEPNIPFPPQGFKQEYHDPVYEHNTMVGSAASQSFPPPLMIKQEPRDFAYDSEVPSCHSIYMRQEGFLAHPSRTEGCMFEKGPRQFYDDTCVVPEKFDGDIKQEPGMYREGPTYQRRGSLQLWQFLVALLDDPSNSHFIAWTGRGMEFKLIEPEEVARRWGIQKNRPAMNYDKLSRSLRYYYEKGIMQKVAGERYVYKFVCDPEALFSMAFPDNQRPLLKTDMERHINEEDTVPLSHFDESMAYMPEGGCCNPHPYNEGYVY

Take AGCTGA: the binding signal was 1.07 fold enrichment (6-mer frequency, TF over GST control) with ELK1; 1.01 fold enrichment (6-mer frequency, TF over GST control) with GABPA; 1.1 fold enrichment (6-mer frequency, TF over GST control) with ELF1; 1.11 fold enrichment (6-mer frequency, TF over GST control) with EHF; 1.14 fold enrichment (6-mer frequency, TF over GST control) with SPIC; 1.01 fold enrichment (6-mer frequency, TF over GST control) with ELF4. The binding signal in the test with ELK4 was 1.02 fold enrichment (6-mer frequency, TF over GST control); with ELF3 it was 1.14 fold enrichment (6-mer frequency, TF over GST control); in the test with ETV1 it was 1.08 fold enrichment (6-mer frequency, TF over GST control); with ETS2, 1.04 fold enrichment (6-mer frequency, TF over GST control); with ETV7, 1.09 fold enrichment (6-mer frequency, TF over GST control); with ETV3, 1.05 fold enrichment (6-mer frequency, TF over GST control).
